Measured values from PubChem BioAssay (NCI).
About 83,000 compounds went through this panel and 20% of them were active in at least one assay; those are over-represented in the sample as a whole.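 48-hour exposure, single concentration, 96-well plates; percent growth endpoint where 0 means no net growth. Active: below 10.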 Activity calls are given as the source filed them.

Columns and labels:
Test in all cases: NCI-60 one-dose screen, 48 h (100 = growth as untreated, 0 = no growth, -100 = all killed)
[1] = tested on: NCI-H23 lung; settings: 10 µM unless noted
[2] = tested on: NCI-H226 lung; settings: 10 µM unless noted
[3] = tested on: NCI-H322M lung; settings: 10 µM unless noted
[4] = tested on: HOP-62 NSCLC; settings: 10 µM unless noted
[5] = tested on: NCI-H460 lung; settings: 10 µM unless noted
[6] = tested on: HOP-92 NSCLC; settings: 10 µM
[7] = tested on: NCI-H522 lung; settings: 10 µM unless noted
[8] = tested on: A549/ATCC NSCLC; settings: 10 µM unless noted
[9] = tested on: 786-0 renal; settings: 10 µM unless noted
[10] = tested on: DU-145 prostate; settings: 10 µM unless noted
[11] = tested on: K-562 leukemia; settings: 10 µM unless noted
[12] = tested on: MALME-3M melanoma; settings: 10 µM unless noted
[13] = tested on: MDA-MB-231 breast; settings: 10 µM unless noted
[14] = tested on: SF-268 CNS; settings: 10 µM unless noted
[15] = tested on: SF-295 CNS; settings: 10 µM unless noted
[16] = tested on: SF-539 CNS; settings: 10 µM unless noted
[17] = tested on: UACC-257 melanoma; settings: 10 µM unless noted
[18] = tested on: COLO 205 colon; settings: 10 µM unless noted
[19] = tested on: RXF 393 renal; settings: 10 µM unless noted
[20] = tested on: M14 melanoma; settings: 10 µM unless noted

Structure (SMILES)	growth [1]	growth [2]	growth [3]	growth [4]	growth [5]	growth [6]	growth [7]	growth [8]	growth [9]	growth [10]	growth [11]	growth [12]	growth [13]	growth [14]	growth [15]	growth [16]	growth [17]	growth [18]	growth [19]	growth [20]
CS(=O)(=O)Nc1cc(-c2ccc3ncc(C#N)c(N[C@H](CO)c4ccccc4)c3c2)cnc1Cl	45.2% (inactive)	56.2% (inactive)	78.3% (inactive)	46.8% (inactive)	74.3% (inactive)	-2.14% (active)	25.7% (inactive)	83.5% (inactive)	54.8% (inactive)	62.4% (inactive)	41.4% (inactive)	29.8% (inactive)	43% (inactive)	28.4% (inactive)	57% (inactive)	43.7% (inactive)	59.7% (inactive)	–	–	–
CNC(=O)c1cc(-c2ccc(NC(=S)Nc3cc(C(F)(F)F)cc(C(F)(F)F)c3)cc2)nc2cccnc12	93.7% (inactive)	87.8% (inactive)	111% (inactive)	79.2% (inactive)	92.1% (inactive)	76.8% (inactive)	–	88.3% (inactive)	89.3% (inactive)	84.9% (inactive)	94.9% (inactive)	99.2% (inactive)	88.7% (inactive)	88.2% (inactive)	89.9% (inactive)	92.1% (inactive)	102% (inactive)	110% (inactive)	41.1% (inactive)	98.5% (inactive)
COc1cc(-c2nn(C(C)(C)C)cc2-c2ccnc(NCCCNS(=O)(=O)c3ccccc3)n2)ccc1Cl	74.4% (inactive)	66% (inactive)	87.2% (inactive)	72.8% (inactive)	71.1% (inactive)	71.9% (inactive)	–	51.4% (inactive)	77.7% (inactive)	67.2% (inactive)	40.7% (inactive)	84% (inactive)	49.3% (inactive)	58.2% (inactive)	83.1% (inactive)	83.7% (inactive)	95.1% (inactive)	101% (inactive)	-1.53% (active)	96.1% (inactive)
O=C(Nc1ccc(N=Cc2c(O)[nH]c3ccccc23)cc1)Nc1nccs1	37.8% (inactive)	30% (inactive)	52.8% (inactive)	37.3% (inactive)	16.8% (inactive)	49.8% (inactive)	–	56.6% (inactive)	52.9% (inactive)	40.5% (inactive)	17.3% (inactive)	46.9% (inactive)	47.9% (inactive)	77.2% (inactive)	70.6% (inactive)	33.6% (inactive)	71.6% (inactive)	25.7% (inactive)	-20.5% (active)	18.5% (inactive)
COc1cc(-c2nn(C(C)(C)C)cc2-c2ccnc(NCCCNS(=O)(=O)c3ccc(C)cc3)n2)ccc1Cl	84.1% (inactive)	70.9% (inactive)	86% (inactive)	70.8% (inactive)	86.7% (inactive)	70.2% (inactive)	–	59.7% (inactive)	83.2% (inactive)	74% (inactive)	57.7% (inactive)	94.4% (inactive)	58.4% (inactive)	63.9% (inactive)	88% (inactive)	91.3% (inactive)	94.6% (inactive)	107% (inactive)	4.95% (active)	90.5% (inactive)
Nc1nc(Nc2ccccc2SSc2ccccc2Nc2nc(N)nc(-c3ccccc3)n2)nc(-c2ccccc2)n1	50.8% (inactive)	59% (inactive)	92.4% (inactive)	17.1% (inactive)	53.2% (inactive)	69.7% (inactive)	–	3.73% (active)	68.2% (inactive)	69.4% (inactive)	62.6% (inactive)	104% (inactive)	62.6% (inactive)	49% (inactive)	26.1% (inactive)	96.2% (inactive)	108% (inactive)	115% (inactive)	50.2% (inactive)	91.9% (inactive)
Nn1c(N/N=C/c2nc3ccccc3s2)n[nH]c1=S	91.8% (inactive)	104% (inactive)	109% (inactive)	74.8% (inactive)	110% (inactive)	98.7% (inactive)	–	95.3% (inactive)	96.1% (inactive)	97.5% (inactive)	108% (inactive)	109% (inactive)	88.2% (inactive)	93.2% (inactive)	105% (inactive)	103% (inactive)	109% (inactive)	115% (inactive)	83.9% (inactive)	111% (inactive)
C[C@@H](Nc1ncnc2ccc(-c3cnc(Cl)c(NS(C)(=O)=O)c3)cc12)c1ccccc1	55.7% (inactive)	64.6% (inactive)	68.2% (inactive)	36.8% (inactive)	60.5% (inactive)	-1.13% (active)	–	54.2% (inactive)	45.4% (inactive)	34.1% (inactive)	73.9% (inactive)	59.2% (inactive)	49% (inactive)	42.5% (inactive)	46% (inactive)	44.5% (inactive)	60.9% (inactive)	80.2% (inactive)	-17.5% (active)	69.1% (inactive)
O=C(Nc1ccc2c(ccn2Cc2ccccn2)c1)c1cnccn1	97% (inactive)	88.3% (inactive)	106% (inactive)	72.7% (inactive)	105% (inactive)	91.4% (inactive)	–	86.1% (inactive)	87.6% (inactive)	95.6% (inactive)	107% (inactive)	106% (inactive)	86.7% (inactive)	84.1% (inactive)	97.5% (inactive)	96.4% (inactive)	102% (inactive)	120% (inactive)	47.8% (inactive)	106% (inactive)
C=C(C)[C@@H]1CC[C@]2(COCCCNCCC#N)CC[C@]3(C)[C@H](CC[C@@H]4[C@@]5(C)CC[C@H](OCCCNCCC#N)C(C)(C)[C@@H]5CC[C@]43C)[C@@H]12	33.4% (inactive)	48.8% (inactive)	105% (inactive)	75.6% (inactive)	41.8% (inactive)	49.7% (inactive)	–	59.2% (inactive)	59.8% (inactive)	65% (inactive)	3.78% (active)	72.4% (inactive)	54.8% (inactive)	55.6% (inactive)	55.9% (inactive)	67.5% (inactive)	61.5% (inactive)	61.8% (inactive)	-9.12% (active)	75.3% (inactive)
CN(C)C(=O)c1cc(-c2ccc3ncnc(NCc4ccccc4)c3c2)cnc1N	91.6% (inactive)	91.8% (inactive)	87% (inactive)	63.2% (inactive)	104% (inactive)	81.1% (inactive)	–	72.9% (inactive)	67.7% (inactive)	55.6% (inactive)	95.9% (inactive)	101% (inactive)	70% (inactive)	65.7% (inactive)	91.7% (inactive)	90.4% (inactive)	94.4% (inactive)	116% (inactive)	-4.14% (active)	109% (inactive)
COc1cc(-c2nn(C(C)(C)C)cc2-c2ccnc(NCCCNS(=O)(=O)c3ccc(F)cc3)n2)ccc1Cl	82.3% (inactive)	72% (inactive)	87.4% (inactive)	71.9% (inactive)	84.2% (inactive)	70.4% (inactive)	–	50.2% (inactive)	76.3% (inactive)	74.1% (inactive)	40.2% (inactive)	86.1% (inactive)	60.1% (inactive)	58% (inactive)	80.5% (inactive)	91.2% (inactive)	93.3% (inactive)	96.1% (inactive)	8.65% (active)	93.3% (inactive)
N/C(=N\C(N)=N\c1nc2ccccc2s1)c1ccc2ccccc2c1	53.2% (inactive)	62.7% (inactive)	96.8% (inactive)	-28% (active)	68.1% (inactive)	88.6% (inactive)	–	9.92% (active)	87.9% (inactive)	69% (inactive)	69.3% (inactive)	91.3% (inactive)	67.9% (inactive)	78.9% (inactive)	74.6% (inactive)	102% (inactive)	109% (inactive)	109% (inactive)	91.8% (inactive)	97.5% (inactive)
COc1ccc(S(=O)(=O)NCCCNc2nccc(-c3cn(C(C)(C)C)nc3-c3ccc(Cl)c(OC)c3)n2)cc1	87.7% (inactive)	73.6% (inactive)	82.5% (inactive)	63.3% (inactive)	84.9% (inactive)	69.4% (inactive)	–	64.4% (inactive)	79.7% (inactive)	72.3% (inactive)	59.7% (inactive)	92.7% (inactive)	43.8% (inactive)	57.9% (inactive)	91.2% (inactive)	89.8% (inactive)	104% (inactive)	105% (inactive)	-0.734% (active)	92.8% (inactive)
O=S(=O)(NCCCNc1nccc(-c2[nH]c(-c3ccccc3)nc2-c2ccc(Cl)c(O)c2)n1)c1cccc2ccccc12	30.6% (inactive)	32.9% (inactive)	50.9% (inactive)	30.9% (inactive)	15.5% (inactive)	–	25.2% (inactive)	26.5% (inactive)	47.9% (inactive)	27.6% (inactive)	17% (inactive)	6.39% (active)	45.9% (inactive)	46.8% (inactive)	12.9% (inactive)	44.8% (inactive)	27% (inactive)	93.8% (inactive)	-9.57% (active)	–
